Bioassay records from PubChem BioAssay.
In the library only some 5.3% were active in any assay of this set; here they are far more common.
ALOX12 inhib = 12-hLO (ALOX12) enzyme inhibition; Potency, µM (series often up to 57.1 µM), for inactives: at the top dose activity change, negative = inhibition, usual class: inhibitors; purified 12-hLO, xylenol orange hydroperoxide absorbance; actives 0.12% (n = 150,000); further: potency means the concentration at half of the fitted maximal effect; nearly all actives have a fitted effect of over 55% in size
Target sequence (P18054 whole entry, looked up): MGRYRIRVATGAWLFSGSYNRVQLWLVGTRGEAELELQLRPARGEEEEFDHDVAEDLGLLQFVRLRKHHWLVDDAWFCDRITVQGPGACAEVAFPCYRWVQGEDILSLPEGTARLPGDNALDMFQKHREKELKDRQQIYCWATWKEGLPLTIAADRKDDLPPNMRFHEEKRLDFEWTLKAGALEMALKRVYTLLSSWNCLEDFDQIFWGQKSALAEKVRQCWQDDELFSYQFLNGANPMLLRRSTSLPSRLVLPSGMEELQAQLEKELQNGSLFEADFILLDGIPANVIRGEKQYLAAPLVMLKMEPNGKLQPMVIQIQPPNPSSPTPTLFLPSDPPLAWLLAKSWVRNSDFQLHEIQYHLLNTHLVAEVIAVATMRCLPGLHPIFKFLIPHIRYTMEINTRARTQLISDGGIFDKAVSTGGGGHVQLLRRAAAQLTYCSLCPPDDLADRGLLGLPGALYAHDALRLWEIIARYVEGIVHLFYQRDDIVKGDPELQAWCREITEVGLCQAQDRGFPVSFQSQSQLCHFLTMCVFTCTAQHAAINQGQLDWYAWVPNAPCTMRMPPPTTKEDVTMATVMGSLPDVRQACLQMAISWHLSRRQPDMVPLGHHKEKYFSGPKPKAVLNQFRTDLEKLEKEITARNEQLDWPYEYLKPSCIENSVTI
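150 nM 12hLO, 25 mM Hepes pH 7.0 + 0.01% Triton X-100; cpd preinc 15 min RT; 40 uM arachidonic acid, 30 min RT; Fe-XO 30 min; A573/A405 ratio as read-out.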
IMPase cell inh = membrane-permeable compound that blocks inositol monophosphatase; P97697; CHO-M1 cells, IP1 accumulation, HTRF TR-FRET ratio; inhibition (IP1 accumulation), % at 46.1 µM; 120,000 tested, under 10 active; active means well fitted curve in the direction sought with a large enough effect in the signal ratio, not every such curve was filed as active; inconclusive means small, poorly fitted or top-dose-only effect, or a change in a side signal; inactive means no such curve, though single readings can be large or run the other way; the % refers to the signal ratio;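 further: cells stimulated with carbachol in lithium chloride buffer; plate controls were DMSO basal wells for no effect and reference inhibitor wells for full effect; higher means more IMPase inhibition seen as more IP1 and lower FRET ratio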
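Seeded CHO-M1 cells were dosed with compound at up to 46 uM, stimulated with carbachol for 30 min, then lysed in IP-One detection reagents. Higher IP1 lowers the TR-FRET signal.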
ALOX15B inhib = blocks human 15-lipoxygenase 2 activity; actives 0.56% (n = 110,000); Potency, µM (top dose mostly 57.1 µM), inactives show top-dose activity change, negative = inhibition, actives largely listed as inhibitors; AID 881; O15296; purified 15hLO-2, xylenol orange hydroperoxide absorbance; further: potency means the concentration at half of the fitted maximal effect; nearly all actives have a fitted effect of over 60% in size
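Enzyme 50 nM, AA 45 uM, 25 mM Hepes pH 7.5 + 0.01% Triton X-100; cpd preinc 15 min RT, rxn 90 min RT; stop/detect with 200 uM XO + 300 uM Fe(II) in 50 mM H2SO4, 30 min; A573/A405.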
HPGD block = blocks human HPGD enzyme activity; P15428; purified HPGD, NADH fluorescence kinetic, PGE2 substrate; Potency, µM, for the others: top-dose activity change, negative = inhibition, hits mostly inhibitors; actives 4.3% (n = 150,000); active means well fitted inhibition curve with a large enough effect, not every such curve was filed as active; inconclusive means small, poorly fitted or top-dose-only effect, or another doubt; inactive means no such curve, though single readings can be large or run the other way; further: potency means the concentration at half of the fitted maximal effect
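20 nM HPGD preincubated 15 min at room temperature with compound in 50 mM Tris-HCl pH 8, 0.01% Tween 20. Started with 1 mM NAD+ and 30 uM prostaglandin E2; NADH fluorescence (360/450 nm) read 5 times over 30-s intervals, last minus first.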
PNC assembly inh = perinucleolar compartment assembly inhibition | PC3M PTB-GFP, PNC prevalence imaging, 16 h; stronger effect = lower value | activity change (PNC), negative = inhibition, % at 10 µM | actives 3.1% (n = 140,000);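 active means readout at or below -70, meaning at least 70% loss of cells showing the perinucleolar compartment, a nuclear body marking cancer cells; inconclusive means readout between -30 and a set limit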;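 further: plate controls were DMSO wells for no effect and camptothecin positive control wells for full effect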
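Compounds are pinned in duplicate onto adhered PC3M cells stably expressing GFP-tagged PTB and incubated 16 h at 37 C. Cells are then fixed, nuclei stained with Hoechst, and PNC-positive cells counted.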
IMPase Li inh = IMPase inhibition in cells with lithium potentiation; AID 1457; CHO-M1 cells, IP1 TR-FRET (IP-One), carbachol + lithium; Potency, µM (series often up to 59.4 µM), for the others: at the top dose activity, negative = IMPase inhibition, most hits filed as inhibitors; actives 0.35% (n = 210,000);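 further: IP1 builds up when IMPase is blocked and the TR-FRET signal falls; potency means the concentration at half of the fitted maximal effect; plate controls were basal vehicle for no effect and high inhibitor control for full effect; nearly all actives have a fitted effect of over 50% in size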
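Steps: plate 2000 CHO-M1 cells per well and culture 16–30 h; add compound and lithium; incubate 30 min, 37C; add d2-IP1 tracer and Eu cryptate anti-IP1 antibody in lysis buffer; read after 10 min at room temperature.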
* = called active by the depositor; ? = inconclusive; · = no result shown; [ ] = dose if it differs, or a comment. Unless noted, the call rests on the fitted dose curve; in most records, active means well fitted curve in the direction sought with a large enough effect; inconclusive means small, poorly fitted or top-dose-only effect, or another doubt; inactive means no such curve, though single readings can be large; an effect the other way counts as inactive or inconclusive. Unless noted, on the % scale 0 is the no-effect control and ±100 the full control effect.

SMILES	ALOX12 inhib	IMPase cell inh	ALOX15B inhib	HPGD block	PNC assembly inh	IMPase Li inh
O=C(c1cnc(-c2ccc(Cl)cc2)s1)c1ccc(Cl)cc1Cl	1%	-2	·	35µM*	62	-20%[38.3 µM]
O=C(NC(=S)NCc1ccccc1)c1ccccc1[N+](=O)[O-]	·	·	·	·	·	5%
C=CCOc1c2ccc(C(=O)NCc3ccc(OC)cc3)cc2nn1C	-6%	-2	6%	?	-109*	?
CCN1CCN(C(=O)CSc2cc(=O)n(CC)c3ccccc23)CC1	2%	1	0%	?	52	41%[38.3 µM]
CC1=CC(C)(C)Nc2ccc(OS(=O)(=O)c3ccc(C)cc3)cc21	-29%	3	-29%	?	-15	28%[38.3 µM]
COC(=O)c1c(NC(=O)Cn2cnc([N+](=O)[O-])n2)sc2c1CCC(C)C2 (configuration not stated)	2%	·	·	11µM*	?	-6%
CO/N=C/NC(=O)c1c(OC)ccnc1Oc1cccc(C(F)(F)F)c1	2%	?	1%	0%	4	-28%
c1ccc(-c2nn3c(Cn4nnc5ccccc54)nnc3s2)nc1	-4%	0	-19%	7.1µM*	?	28%[38.3 µM]
CC(=O)N1CCN(C2=NC(=O)C(=C3CCCCC3)S2)CC1	-1%	2	·	-9%	-100*	2%
COCCCn1c(SCc2cccc(C(F)(F)F)c2)nc2cc(OC)c(OC)cc2c1=N	-4%	11	·	?	-106*	7%[38.3 µM]
Oc1cccc2ccc(SSc3ccc4cccc(O)c4n3)nc12	?	·	?	0.56µM*	·	18%
COc1cc(-c2[o+]c3cc(O)cc(O)c3cc2O)cc(O)c1O	-18%[11.4 µM]	·	-9%[11.4 µM]	-11%	·	2%
Cc1noc(C)c1-c1ccc2ncnc(N3CCOCC3)c2c1	·	·	-6%	·	·	9%
Cc1ccc(C)c(NC(=S)NCc2ccc3[nH]c4c(c3c2)CCCC4)c1	?	·	·	-21%	-16	9%
COc1cc(/C=C2\S/C(=N/S(=O)(=O)c3ccc(C)cc3)NC2=O)c([N+](=O)[O-])cc1OC	?	-8	·	7.1µM*	?	1%
Cn1c(C(=O)N2CCCC(C(=O)c3ccc(C(F)(F)F)cc3)C2)cc(=O)n(C)c1=O (configuration not stated)	·	·	·	·	·	4%
C/C(=N/NC(=O)c1ccccc1)C1=C(O)CC(C)(C)CC1=O	·	·	·	·	·	9%
Cc1ccccc1Nc1nc(N)nc(COC(=O)c2cccc(S(=O)(=O)NCc3ccccc3)c2)n1	-4%	·	·	28µM*	66	10%
Cc1sc(NC(=O)C(C)C)c(C(=O)Nc2ccccc2)c1C	-2%	2	-1%	-3%	28	-3%[38.3 µM]
COc1ccc(C(=O)N[C@H](C(=O)Nc2ccc(OC)nc2)C(C)C)cc1	0%	1	-3%	-10%	-112*	9%[38.3 µM]
CCOC(=O)c1[nH]cc(-c2ccccc2)c1N1CCOCC1	7%	1	-18%	4µM*	-14	20%[38.3 µM]
S=c1[nH]nc(-c2ccco2)n1/N=C/c1ccccc1Cl	-6%	-4	·	·	-20	·
COc1ccccc1C(=O)C1CCCN(C(=O)c2cc(CC(C)C)nc(C)n2)C1 (configuration not stated)	·	·	·	·	·	2%
O=C(Cn1[nH]c(=O)c2ccccc2c1=O)OCC(=O)N1CCCc2ccccc21	-2%	6	0%	-11%	-97*	0%[38.3 µM]
Cc1ccc(C(=O)Oc2csc(=S)n2C(=O)c2ccc(C)cc2)cc1	-9%	5	?	5µM*	?	35%[38.3 µM]
SMILES	ALOX12 inhib	IMPase cell inh	ALOX15B inhib	HPGD block	PNC assembly inh	IMPase Li inh
CCOC(=O)CSc1nnc(CSc2nc3sc4c(c3c(=O)[nH]2)CCC4)n1-c1ccccc1	-1%	4	-6%	8.9µM*	16	6%[38.3 µM]
O=C(CN1CCSCC1)N/N=C/c1ccc(F)c(F)c1	-1%	4	0%	-9%	-113*	12%[38.3 µM]
CC12CCC(C(=O)NNc3ccc([N+](=O)[O-])cc3)(CC1=O)C2(C)C (configuration not stated)	-5%	·	·	-20%	-27	-4%
Cc1ccccc1Oc1ccc(NC(=O)C2CC=CCC2C(=O)O)cc1 (configuration not stated)	3%	·	·	1%	-83*	-1%
O=C(O)c1cc(Cl)cc(Cl)c1	2%	·	0%	-4%	·	11%
CNC1=CN(O)C(c2ccccc2)=c2cc(Cl)ccc2=N1	1%[0.00818 µM]	·	-4%[0.0915 µM]	-14%	·	-5%
O=C(COC(=O)CSc1ccc2ccccc2c1Br)NC1CC1	·	·	·	·	·	10µM*
CS(=O)(=O)N1CCN(C(=O)c2ccc(-c3ccccc3)cc2)CC1	1%	-3	-2%	-11%	-83*	23%[38.3 µM]
COc1ccc2[nH]cc(CCO)c2c1	·	·	·	·	·	8%
CCC(=O)Nc1nc2ccc(S(C)(=O)=O)cc2s1	-1%	-7	·	-13%	-100*	-2%
O=C(O)c1ccc(-n2c(-c3cc(-c4ccco4)[nH]n3)n[nH]c2=S)cc1	-1%	1	4%	?	-16	-6%[38.3 µM]
CCOC(=O)Cc1csc(NC(=O)NC2(C(F)(F)F)Oc3cc(Cl)c(Cl)cc3O2)n1	?	-2	10µM*	-16%	-6	12%[38.3 µM]
O=C1c2ccccc2C(=O)N1c1ccc(-c2nc3ccccc3o2)cc1	-3%	-1	2%	·	?	·
O=C(O)CSc1n[nH]c(=O)[nH]c1=O	1%[11.4 µM]	·	-7%[11.4 µM]	-4%	·	9%
COCCNC(=O)/C(C#N)=C/c1cccc(/C=C(\C#N)C(=O)NCCOC)c1	-3%	·	·	25µM*	?	16%
CCOC(=O)c1oc2ccc(/C=N/O)c(Cl)c2c1C	·	·	·	·	·	10%
O=c1c2ccccc2c(-c2ccc(O)cc2)nn1-c1cccc(C(F)(F)F)c1	-11%	10	·	-10%	-85*	6%
CCN(CC)C(=O)c1cccc(-c2ccc(OC)cc2)c1	-2%	20	9%[2.29 µM]	14µM*	33	4%[38.3 µM]
CCCN1CNC(=S)N(c2cc(C)ccc2C)C1	5%	-5	·	-8%	-100*	4%
CCN(CCCCN1C(=O)c2ccccc2C1=O)c1ccc2c(c1)C(=O)N(C)C2=O	-4%	15	-15%	10µM*	-16	-3%[38.3 µM]
Cn1cccc1/C=N/N1CCN(c2ccccc2)CC1	·	·	·	·	·	18%
Cc1cccc(N2CCN(C(=O)c3cc(C)oc3C)CC2C)c1 (configuration not stated)	-2%	·	·	-1%	?	16%
Nc1c(-c2ccccc2Cl)cnn1-c1cccc([N+](=O)[O-])c1	1%	8	-2%	14µM*	-1	19%[38.3 µM]
O=C(CN(CCc1ccccc1)S(=O)(=O)c1ccc(Cl)cc1)N/N=C/c1ccc2c(c1)OCO2	0%	-1	·	-9%	98	3%
